Assay results from PubChem BioAssay.
Calls of active or inactive are those of the source.

Tests used:
[1] = tested on: Plasmodium falciparum Sir2 (PF13_0152, Sir2A); assay: Plasmodium falciparum Sir2A binding compounds – biochemical, small-molecule microarray, 635 nm fluorescence, primary screen (AID 1098); conditions: fluorescence 635 nm, higher = more signal;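 note: score merges spot fluorescence intensity with its signal-to-noise ratio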
[2] = probe aDKK1 binding to arrayed compounds – biochemical, biotinylated probe, 635/667 nm fluorescence, primary screen (AID 1099); conditions: small-molecule microarray, higher = more signal;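 note: score merges 667nm spot fluorescence with signal to noise across triplicate slides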
[3] = probe aCHRDL2 binding to arrayed compounds – biochemical, biotinylated probe, 635/667 nm fluorescence, primary screen (AID 1100); conditions: small-molecule microarray, higher = more signal
[4] = change in splice reporter luminescence, either direction, cell-based, HEK293, spliceosome inhibition project, primary screen (AID 1101); conditions: HEK293 splicing luciferase reporter, 24 h, higher = more signal, called active from +8 up or from −8 down;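 note: HEK293 cells carrying a splicing-competent luciferase reporter gene; test concentration not given here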
[5] = target: Fibroblast growth factor 10 (Homo sapiens) (UniProt O15520); assay: compounds binding fibroblast growth factor 10 – biochemical, small-molecule microarray, 635 nm fluorescence, primary screen (AID 1102); conditions: FGF10 binding, fluorescence 635 nm, higher = more signal
Fibroblast growth factor 10 (Homo sapiens), sequence (O15520 whole entry, looked up): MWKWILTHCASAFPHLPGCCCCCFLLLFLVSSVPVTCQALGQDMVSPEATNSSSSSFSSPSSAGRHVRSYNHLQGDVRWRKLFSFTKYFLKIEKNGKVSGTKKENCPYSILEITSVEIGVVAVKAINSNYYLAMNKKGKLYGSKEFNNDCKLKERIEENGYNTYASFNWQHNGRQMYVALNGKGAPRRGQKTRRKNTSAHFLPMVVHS

[6] = tested on: glycogen synthase kinase-3 (GSK3A per assay name; protocol says GSK3B); assay: compounds binding glycogen synthase kinase-3 – biochemical, small-molecule microarray, 635 nm fluorescence, GSK3A, primary screen (AID 1103); conditions: fluorescence 635 nm, higher = more signal; note: the record names both GSK3A and GSK3B
[7] = target: Epidermal growth factor receptor (Homo sapiens) (UniProt P00533); assay: compounds binding epidermal growth factor receptor – biochemical, small-molecule microarray, 635 nm fluorescence, primary screen (AID 1104); conditions: EGFR binding, higher = more signal;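 note: score merges 667 nm emission intensity with spot signal to noise over triplicate slides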
Epidermal growth factor receptor (Homo sapiens), sequence (P00533 whole entry, looked up): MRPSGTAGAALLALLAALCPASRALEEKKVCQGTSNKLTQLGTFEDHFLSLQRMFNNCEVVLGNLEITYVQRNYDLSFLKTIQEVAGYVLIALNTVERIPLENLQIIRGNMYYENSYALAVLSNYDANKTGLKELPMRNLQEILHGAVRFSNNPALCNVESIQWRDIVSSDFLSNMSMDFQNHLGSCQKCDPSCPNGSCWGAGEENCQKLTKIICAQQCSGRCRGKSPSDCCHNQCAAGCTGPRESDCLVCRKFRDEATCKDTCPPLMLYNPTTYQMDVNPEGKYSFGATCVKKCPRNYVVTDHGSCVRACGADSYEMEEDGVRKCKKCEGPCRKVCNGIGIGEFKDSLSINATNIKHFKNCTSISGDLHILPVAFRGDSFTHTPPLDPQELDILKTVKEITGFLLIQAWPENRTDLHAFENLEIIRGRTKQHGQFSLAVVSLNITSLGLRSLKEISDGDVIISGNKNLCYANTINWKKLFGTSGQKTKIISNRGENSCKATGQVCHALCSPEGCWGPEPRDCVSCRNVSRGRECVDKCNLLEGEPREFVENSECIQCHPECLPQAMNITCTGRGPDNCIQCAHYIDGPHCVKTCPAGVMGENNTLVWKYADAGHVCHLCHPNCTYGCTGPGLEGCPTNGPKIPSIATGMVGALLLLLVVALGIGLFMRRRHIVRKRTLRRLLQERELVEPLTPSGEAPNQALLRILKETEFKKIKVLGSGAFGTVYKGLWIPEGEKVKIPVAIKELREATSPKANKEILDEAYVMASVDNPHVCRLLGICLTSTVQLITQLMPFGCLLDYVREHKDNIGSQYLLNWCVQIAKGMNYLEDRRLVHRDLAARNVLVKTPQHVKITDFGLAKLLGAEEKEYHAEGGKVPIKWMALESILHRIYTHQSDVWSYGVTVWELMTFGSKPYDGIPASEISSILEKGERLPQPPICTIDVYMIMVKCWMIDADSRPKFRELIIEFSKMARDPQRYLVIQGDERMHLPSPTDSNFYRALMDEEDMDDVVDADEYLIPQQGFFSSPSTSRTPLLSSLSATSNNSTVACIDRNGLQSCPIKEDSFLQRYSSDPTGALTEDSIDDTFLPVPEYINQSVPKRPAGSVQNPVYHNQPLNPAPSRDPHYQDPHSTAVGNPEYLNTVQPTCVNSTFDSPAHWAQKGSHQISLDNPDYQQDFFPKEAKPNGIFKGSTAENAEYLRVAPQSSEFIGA

[8] = target: Follistatin-related protein 3 (Homo sapiens) (UniProt O95633); assay: compounds binding follistatin-related protein 3 – biochemical, small-molecule microarray, 635 nm fluorescence, primary screen (AID 1105); conditions: FSTL3 binding, higher = more signal;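 note: score merges emission near 667 nm and signal to noise per printed spot across three slides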
Follistatin-related protein 3 (Homo sapiens), sequence (O95633 whole entry, looked up): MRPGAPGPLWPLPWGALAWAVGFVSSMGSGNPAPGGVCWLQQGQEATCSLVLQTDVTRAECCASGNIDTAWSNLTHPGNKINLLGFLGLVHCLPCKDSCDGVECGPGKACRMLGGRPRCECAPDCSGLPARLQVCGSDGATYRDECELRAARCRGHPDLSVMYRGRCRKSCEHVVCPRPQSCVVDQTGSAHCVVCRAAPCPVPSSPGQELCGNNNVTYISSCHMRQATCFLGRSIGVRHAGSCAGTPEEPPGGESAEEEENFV

[9] = target: Dickkopf-related protein 1 (Homo sapiens) (UniProt O94907); assay: small molecules binding DKK1 protein – biochemical, small-molecule microarray, 635 nm fluorescence scan, primary screen (AID 1106); conditions: higher = more signal;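 note: score merges emission near 667 nm with signal to noise over three replicate slides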
Dickkopf-related protein 1 (Homo sapiens), sequence (O94907 whole entry, looked up): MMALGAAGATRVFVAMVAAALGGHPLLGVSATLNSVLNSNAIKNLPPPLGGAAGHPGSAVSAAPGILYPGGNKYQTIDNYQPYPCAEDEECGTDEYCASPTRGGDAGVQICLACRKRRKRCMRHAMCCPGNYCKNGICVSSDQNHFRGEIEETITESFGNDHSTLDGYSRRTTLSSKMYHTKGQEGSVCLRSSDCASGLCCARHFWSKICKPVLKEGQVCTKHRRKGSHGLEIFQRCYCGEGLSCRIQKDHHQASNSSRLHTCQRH

[10] = tested on: Inhibin beta A chain (activin A); assay: small molecules binding activin A – biochemical, small-molecule microarray, 635 nm fluorescence scan, primary screen (AID 1107); conditions: INHBA, higher = more signal;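 note: mouse activin A protein probed at 4.33 µg/mL on printed slides; score merges bound-protein fluorescence near 667 nm with spot signal-to-noise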
[11] = tested on: Human papillomavirus type 1a protein E7 (residues 44-93); assay: small molecules binding HPV E7 44-93 – biochemical, small-molecule microarray, residues 44-93, 635 nm fluorescence, primary screen (AID 1108); conditions: fluorescence 635 nm, higher = more signal;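 note: E7 fragment applied at 1 µg/mL in TBST for 1 h at 4 C; score combines spot fluorescence with its signal to noise ratio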
[12] = hepatitis C replication reporter changes, two-sided – Huh7 cells, luciferase reporter, HCV replication inhibitor project, primary screen (AID 1109); conditions: Huh7 HCV replicon luciferase reporter, 48 h; higher = more signal;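 note: huh7 hepatoma cells harbouring a luciferase neomycin HCV replicon reporter; luciferase luminescence as measure of HCV replicon replication; test concentration not given here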
[13] = target: Left-right determination factor 2 (Homo sapiens) (UniProt O00292); assay: small molecules binding LEFTY2 protein – biochemical, small-molecule microarray, 635 nm fluorescence scan, primary screen (AID 1110); conditions: higher = more signal
Left-right determination factor 2 (Homo sapiens), sequence (O00292 whole entry, looked up): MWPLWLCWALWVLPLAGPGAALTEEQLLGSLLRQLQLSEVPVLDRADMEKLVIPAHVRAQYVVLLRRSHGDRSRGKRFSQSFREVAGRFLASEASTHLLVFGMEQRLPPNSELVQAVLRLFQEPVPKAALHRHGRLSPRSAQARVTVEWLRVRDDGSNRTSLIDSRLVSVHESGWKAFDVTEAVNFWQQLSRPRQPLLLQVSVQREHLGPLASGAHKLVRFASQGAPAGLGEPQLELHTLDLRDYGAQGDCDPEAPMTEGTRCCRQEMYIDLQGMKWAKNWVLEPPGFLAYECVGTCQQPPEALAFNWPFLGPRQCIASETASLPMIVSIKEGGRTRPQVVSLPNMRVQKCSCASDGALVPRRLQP

[14] = target: Calmodulin-1 (Homo sapiens) (UniProt P0DP23); assay: small molecules binding calmodulin-1 with EGTA – biochemical, small-molecule microarray, Cy5-labelled CALM1, profiling panel (AID 1111); conditions: Cy5-CALM1 binding fluorescence, higher = more signal;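 note: labelled calmodulin applied in Tris saline Tween buffer holding calcium plus EGTA and DTT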
[15] = target: Calmodulin-1 (Homo sapiens) (UniProt P0DP23); assay: small molecules binding Ca-loaded calmodulin-1 – biochemical, small-molecule microarray, Cy5-labelled CALM1, plus calcium, artefact control for SMM control-protein annotation, profiling panel (AID 1112); conditions: Cy5-CALM1 binding fluorescence, higher = more signal;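 note: score merges spot fluorescence with signal to noise from triplicate slides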
[16] = probe aWnt5a binding to arrayed compounds – biochemical, biotinylated probe, 635/667 nm fluorescence, primary screen (AID 1113); conditions: small-molecule microarray, higher = more signal;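 note: score merges 667 nm fluorescence intensity with signal-to-noise per printed feature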
[17] = probe aShh binding to arrayed compounds – biochemical, biotinylated probe, 635/667 nm fluorescence, primary screen (AID 1114); conditions: small-molecule microarray, higher = more signal;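 note: probe is biotin-labelled aShh protein from a stem cell growth factor screen; measures binding of labelled protein to compounds printed on the slide; score merges feature fluorescence at 667 nm with signal-to-noise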
[18] = probe aNog binding to arrayed compounds – biochemical, biotinylated probe, 635/667 nm fluorescence, primary screen (AID 1115); conditions: small-molecule microarray, higher = more signal;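 note: probe is biotinylated aNog protein used at 0.15 µg/mL for 1 h at 4 C; z-score combines 667 nm fluorescence of each spot with its signal to noise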
[19] = target: Torsin-1A-interacting protein 1 (Homo sapiens) (UniProt Q5JTV8); assay: compound microarray binding of lysate hLAP1 – cell lysate, small-molecule microarray, COS7 lysate, 635/667 nm fluorescence, primary screen (AID 1116); conditions: 635 nm fluorescence, higher = more signal
Torsin-1A-interacting protein 1 (Homo sapiens), sequence (Q5JTV8 whole entry, looked up): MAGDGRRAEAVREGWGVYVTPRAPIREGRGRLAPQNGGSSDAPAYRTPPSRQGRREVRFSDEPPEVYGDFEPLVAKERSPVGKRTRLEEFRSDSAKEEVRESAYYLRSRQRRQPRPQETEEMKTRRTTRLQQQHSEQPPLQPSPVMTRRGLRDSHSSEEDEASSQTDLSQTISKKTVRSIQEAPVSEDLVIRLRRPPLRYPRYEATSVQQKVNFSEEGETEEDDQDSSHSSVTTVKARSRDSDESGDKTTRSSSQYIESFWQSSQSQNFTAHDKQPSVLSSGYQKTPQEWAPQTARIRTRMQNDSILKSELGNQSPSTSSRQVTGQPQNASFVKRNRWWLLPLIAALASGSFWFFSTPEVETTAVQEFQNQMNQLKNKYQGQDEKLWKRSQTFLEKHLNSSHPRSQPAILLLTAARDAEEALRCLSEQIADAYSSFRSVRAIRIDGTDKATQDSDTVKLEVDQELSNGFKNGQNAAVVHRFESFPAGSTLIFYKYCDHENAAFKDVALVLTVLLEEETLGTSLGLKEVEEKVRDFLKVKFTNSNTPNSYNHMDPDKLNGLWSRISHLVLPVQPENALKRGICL

[20] = target: Alpha-bungarotoxin (Bungarus multicinctus) (UniProt P60615); assay: compounds binding labelled alpha-BTX control protein – biochemical, small-molecule microarray, Alexa647 label, 635/667 nm fluorescence, artefact control for SMM control protein annotation, profiling panel (AID 1117); conditions: alpha-BTX-A647 binding fluorescence, higher = more signal
Alpha-bungarotoxin (Bungarus multicinctus), sequence (P60615 whole entry, looked up): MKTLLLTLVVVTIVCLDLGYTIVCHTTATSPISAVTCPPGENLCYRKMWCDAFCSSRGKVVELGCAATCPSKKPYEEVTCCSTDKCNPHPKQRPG

Row | SMILES | composite z-score [1] | composite z-score [2] | composite z-score [3] | z-score [4] | composite z-score [5] | composite z-score [6] | composite z-score [7] | composite z-score [8] | composite z-score [9] | composite z-score [10] | composite z-score [11] | z-score [12] | composite z-score [13] | composite z-score [14] | composite z-score [15] | composite z-score [16] | composite z-score [17] | composite z-score [18] | composite z-score [19] | composite z-score [20]
1 | Cc1ccc(S(=O)(=O)N[C@@H]2COC(=O)[C@@H](C)COC(=O)CC=C[C@H]2C)cc1 | 0.154 | -0.324 | -0.352 | 0.00914 (inactive) | 0.424 | 0.513 | 0.545 | 0.66 | 0.56 | 0.13 | -0.534 | 0.264 | 0.449 | -0.0682 | -0.523 | -0.0222 | -0.157 | -0.0489 | 0.216 | 0.293
2 | CC=CC1=C(CO)C(=O)[C@@H]2O[C@@H]2C1=O | 0.148 | -0.703 | -1.79 | -0.546 (inactive) | 0.799 | 0.571 | 1.01 | 1.17 | 1.57 | 1.49 | -1.52 | -2.28 | 1.27 | -1.58 | -1.61 | -0.145 | -0.304 | 0.0947 | -0.822 | 0.177
3 | CSCC[C@@H]1NC(=O)CC=C[C@@H](C)COC(=O)[C@@H](C)COC1=O | -0.0958 | -0.417 | -0.816 | -0.0857 (inactive) | -0.0586 | 0.812 | 0.0541 | -0.149 | -0.18 | 0.705 | -2.17 | 0.371 | 0.294 | -1.31 | -1.61 | -0.197 | -0.366 | -0.15 | 0.574 | -2.23
4 | CON=C[C@@H](C)[C@H](OCc1ccccc1)C(C)C | -0.187 | -0.152 | -0.225 | -0.829 (inactive) | 0.0578 | -0.594 | 0.327 | 0.122 | 0.312 | 0.216 | -0.933 | -0.131 | 0.418 | -0.442 | -0.418 | -0.0882 | -0.419 | -0.204 | 1.15 | -0.11
5 | CCOC(=O)[C@H](CC(C)C)NC(=O)CCC1CC(OC(=O)NCc2cccc3ccccc23)CC2(CCCC(COC(=O)NCCOc3ccccc3)O2)O1 (stereo not given in full) | 0.951 | -0.246 | -0.383 | -1.87 (inactive) | 0.658 | 1.03 | 0.557 | 0.887 | 0.344 | 0.184 | 1.32 | -0.687 | 0.518 | 0.721 | -0.143 | 0.0162 | -0.253 | -0.311 | 0.556 | 0.266
6 | CCOC(=O)[C@H](CC(C)C)NC(=O)CCC1CC(OC(=O)NCc2cccc3ccccc23)CC2(CCCC(COC(=O)NCc3cccc(C(F)(F)F)c3)O2)O1 (stereo not given in full) | 0.0007 | -0.167 | -0.346 | -0.349 (inactive) | 0.475 | 0.362 | 0.508 | 0.346 | 0.491 | -0.0188 | 0.0567 | 1.32 | 0.67 | -0.333 | -0.568 | -0.0643 | -0.0626 | -0.158 | -0.0162 | 0.157
7 | COc1ccc(COC(=O)NN=C2C[C@@H](O)[C@@H](O)[C@@H]3[C@@H]4C(=O)N(c5cccc(Oc6ccccc6)c5)C(=O)[C@@H]4CC[C@@H]23)cc1 | -0.0785 | 0.557 | 1.28 | -0.161 (inactive) | -0.518 | -1.2 | -0.322 | -1.07 | -0.89 | 0.247 | -0.203 | -1.98 | -0.0421 | -0.338 | 0.0996 | -0.0165 | -0.117 | -0.0641 | 0.326 | 0.487
8 | C=CC[C@@H]1C=C[C@H](ON=C(C)CCN2CCc3nc(-c4ccccc4)c(-c4ccccc4)cc3C2)[C@@H](CO)O1 | 0.775 | -0.243 | -0.574 | 0.0139 (inactive) | 0.524 | 0.702 | 0.359 | 0.808 | 0.627 | 1.07 | 1.36 | -1.81 | 0.407 | 0.636 | -0.252 | -0.0735 | -0.0626 | -0.303 | 0.782 | 0.729
9 | CC(=O)O[C@H]1C2=CO[C@H](C)[C@H]3[C@H]4C5=C([C@H](O)[C@H]6O[C@H]6C5=O)[C@H](OC4C)[C@@]23C(=O)[C@@H]2O[C@@H]21 (stereo not given in full) | 1.74 | -0.238 | -0.647 | -4.6 (inactive) | 0.916 | -0.0987 | -0.121 | 0.0068 | 0.538 | 0.528 | -0.361 | -4.68 | 0.384 | -0.935 | -0.994 | 0.0108 | 0.0804 | 0.262 | 0.963 | -1.03
10 | COC(=O)CC=C[C@@H](C)[C@@H](C=NOC(C)CN1CCCc2nc(C)c(C)cc21)OC (stereo not given in full) | 0.465 | -0.0071 | -0.472 | 0.404 (inactive) | 0.407 | 0.522 | 0.538 | 0.406 | 0.866 | -0.0511 | 0.633 | -0.256 | 0.517 | 0.539 | -0.733 | 0.133 | -0.223 | -0.291 | 0.106 | 1.43
11 | COc1ccc(COC(=O)NN=C2C[C@@H](O)[C@@H](O)[C@@H]3[C@@H]4C(=O)N(C5CCCCC5)C(=O)[C@@H]4CC[C@H]23)cc1 | -0.378 | 1.07 | 1.47 | 1.3 (inactive) | -0.485 | -0.784 | -0.575 | -0.558 | -1.45 | 0.699 | -0.605 | -2.37 | -0.877 | 0.979 | -0.0278 | -0.243 | -0.315 | 0.051 | 1.03 | 0.161
12 | C=CC1=C[C@H](O)[C@@H]2O[C@@H]2C12OCCCO2 | 0.139 | -0.296 | -0.136 | 0.404 (inactive) | 0.351 | 1.03 | -0.547 | -0.0047 | -0.137 | 0.551 | 0.304 | -0.876 | 0.152 | -0.396 | -1.05 | -0.105 | -0.381 | -0.165 | 0.169 | 0.43
